In the library only some 4.3% were active in any assay of this set; here they are far more common.
Yeast superoxide – reduction of superoxide in aged yeast, primary screen, HTS; S. cerevisiae aged cells, superoxide DHE fluorescence; stronger effect = lower value; superoxide response (% of plate mean), % at 10 µM; 330,000 tested, 0.18% active; AID 2690, 2010;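 active = superoxide response under a set limit, about three screen SD below normal, cut at about 65% in these data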;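 also: yeast aged for seven days with compound at 30 °C before DHE staining; 100% = average MFI of all compound-treated wells on the plate with controls excluded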
dFosB act – activators of delta FosB homodimer, primary screen, biochemical, fluorescence polarization, TAMRA-CDK5 oligo, single point; purified delta FosB; percent of positive-control signal above neutral wells; activation, % at 25 µM; 340,000 tested, 0.99% active;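 active = mean activation above about 17%, with every replicate also reaching it, limit read from the data, passing the limit was not always enough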
Target sequence (P13346 whole entry, looked up): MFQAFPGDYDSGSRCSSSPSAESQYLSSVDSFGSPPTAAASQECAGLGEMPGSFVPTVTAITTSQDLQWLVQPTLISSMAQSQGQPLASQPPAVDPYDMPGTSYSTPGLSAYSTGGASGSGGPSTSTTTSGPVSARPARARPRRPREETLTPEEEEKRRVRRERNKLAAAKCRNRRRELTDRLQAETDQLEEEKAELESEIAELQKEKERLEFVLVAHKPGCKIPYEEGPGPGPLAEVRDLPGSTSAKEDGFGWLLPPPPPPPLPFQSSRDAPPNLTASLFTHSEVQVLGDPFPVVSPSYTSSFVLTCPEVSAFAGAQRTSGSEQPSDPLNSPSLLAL
NR3A LBD binder – binders of NR3A ligand-binding domain, primary screen, biophysical, differential scanning fluorimetry, uHTS | Glutamate receptor ionotropic, NMDA 3A (GRIN3A) ligand-binding domain | NR3A LBD differential scanning fluorimetry, Tm shift; 0% = protein alone, 100% = glycine-bound protein | Tm shift relative to glycine control, % at 25 µM | 340,000 tested, 2.5% active;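 active = melting temperature shift of at least 10% of the positive control shift, at one fixed dose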
NALP1 inh – NALP1 inflammasome inhibitors in reconstituted yeast, colorimetric, S. cerevisiae, triplicate retest. S. cerevisiae NALP1/ASC/caspase-1 growth, X-gal OD620, 72 h. inhibition, % at 10 µM. 280,000 tested, 0.61% active; in the data active = inhibition mostly above about 24%, no sharp cut-off; inactive = mostly below about 32%
UBC13 polyUb – UBC13 polyubiquitin chain formation inhibitors, primary screen, biochemical, TR-FRET, uHTS | Ubiquitin-conjugating enzyme E2 N (Homo sapiens), P61088 | inhibition, % at 20 µM | 330,000 tested, 0.47% active; in the data active = inhibition above about 45%, passing the limit was not always enough
Target sequence (P61088 whole entry, looked up): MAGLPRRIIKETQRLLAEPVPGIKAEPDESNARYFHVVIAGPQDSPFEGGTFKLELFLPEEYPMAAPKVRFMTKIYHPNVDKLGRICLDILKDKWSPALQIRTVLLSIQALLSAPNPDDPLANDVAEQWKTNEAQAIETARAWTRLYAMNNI
Active calls of the source: *; . = not tested or not shown.

SMILES | Yeast superoxide | dFosB act | NR3A LBD binder | NALP1 inh | UBC13 polyUb
CCOC(=O)Sc1nc2ncncc2[nH]1 | . | 9 | 0 | . | .
CCN(CC(=O)Nc1c(F)cccc1F)C(=O)c1cc(S(=O)(=O)N2CCOCC2)ccc1N1CCCC1 | 108 | -6 | 0 | . | 0
c1ccc2cc(CCO[C@H]3CCCCO3)ncc2c1 | 91 | 5 | -3 | . | -3
CN(C)CCNC(=O)c1cc2c(s1)-c1ccccc1OC2 | 87 | -3 | 0 | 0 | 29
Cc1ccc(S(=O)(=O)N(C)C[C@H]2Oc3ccc(NC(=O)Nc4c(C)noc4C)cc3CC(=O)N([C@@H](C)CO)C[C@@H]2C)cc1 | 91 | -3 | -1 | . | 4
COc1ccccc1OCC(=O)NCCSCc1ccc(Cl)cc1 | 101 | -7 | -1 | 64* | -9
COc1ccc(NC(=O)c2ccccc2)cc1 | 94 | 4 | 10 | . | 1
C=CCOc1ccc(/C=C2\C(=N)N3N=C(S(=O)(=O)CC)SC3=NC2=O)cc1OC | 98 | -4 | 11* | -9 | -11
O=C(Cn1cnc2ccccc2c1=O)NCCC(=O)Nc1ccccc1C(F)(F)F | 79 | 4 | 0 | 13 | 0
CCC1=Nc2cc(C(=O)NCCCN3CCN(C)CC3)ccc2Sc2ccccc21 | 92 | -8 | 0 | 28 | 9
O=C(O)CCN1C(=O)/C(=C\c2ccc(OCc3ccccc3)c(OCc3ccccc3)c2)SC1=S | 92 | -16 | 1 | 10 | -26
C[N+](C)(CCOc1ccccc1)Cc1ccccc1 | . | 4 | 9 | . | .
Cc1ccc(-c2cc(N)n(-c3ccccc3)n2)cc1 | 114 | -5 | 26* | 22 | 2
Clc1cccc2sc(N3CCN(c4ccccc4)CC3)nc12 | 90 | -1 | 18* | 20 | 8
CCC(CC)c1nn2c(N)c(/C=C3\C(C)=Nc4ccccc43)c(=O)nc2s1 | 116 | . | 13* | 2 | -2
CC(NC(=O)c1ccccc1Cl)C(=O)OCc1cn2cc(Cl)ccc2n1 (stereo not given) | 97 | 0 | 3 | . | -3
Cc1nc2c(C)cccc2cc1C(=O)N/N=C/c1cccnc1 | 102 | -3 | 14* | -2 | -7
Cc1ccc2nc(-c3ccccn3)cc(C(=O)NCCc3ccc(F)cc3)c2c1 | 107 | 0 | -1 | -1 | 12
O=C(Nc1ccc(-c2cn3ccccc3n2)cc1)c1ccc(Cl)cc1 | 90 | 13 | 14* | 15 | -3
Cn1ncc([N+](=O)[O-])c1C(=O)Nc1ccc(-c2nc3ccccc3[nH]2)cc1 | 100 | 0 | . | . | -8
O=C(CN1CCN(c2ccc([N+](=O)[O-])cc2)CC1)Nc1nccs1 | 95 | -5 | 0 | 30 | -31
O=C(Nc1ccc(Cl)cc1)c1ccc2ncsc2c1 | 92 | -8 | 24* | 19 | 11
O=C(O)c1nn(-c2ccccc2)nc1-c1nn(-c2ccccc2)nc1C(=O)O | 101 | -7 | -2 | 1 | 2
CCn1c(CNC(=O)c2ccc3c(c2)OCO3)nnc1SCC(=O)Nc1cc(C)ccc1OC | 104 | -6 | 10* | . | -4
O=C(O)COc1ccc(/C=C/c2ccc3cccc([N+](=O)[O-])c3n2)cc1 | 89 | -7 | 18* | 11 | -18
SMILES | Yeast superoxide | dFosB act | NR3A LBD binder | NALP1 inh | UBC13 polyUb
C=CCOc1ccc(/C=C/C(=O)Nc2ccc(C(=O)NC)cc2)cc1 | 86 | -6 | 24* | 29 | 10
COc1ccc(N2CCN(S(=O)(=O)c3cn(C)cn3)CC2)cc1 | 88 | -1 | -5 | -10 | 2
COc1cc([N+](=O)[O-])ccc1NC(=O)Nc1cnccn1 | 99 | -4 | -6 | 7 | -3
O=C(NCc1nnc(SCC(=O)N2CCN(c3ccccc3)CC2)o1)c1ccc(F)cc1 | 86 | -6 | -2 | 29 | -5
CC(C)n1c(O)c(N=NC(=O)c2ccccc2NS(=O)(=O)c2cccs2)c2ccccc21 | 97 | 30* | 0 | 2 | -16
Oc1ccc(C[C@@H]2CNC(=S)N2CCCCC2CCCCC2)cc1 | 105 | -18 | 0 | -9 | 17
Cc1nc2ccc(NC(=O)c3sccc3C)cc2s1 | 107 | -10 | 32* | 25 | 8
CCCN(c1ccc(OCC)cc1)S(=O)(=O)c1ccc2c(c1)NC(=O)CO2 | 104 | -12 | -1 | 24 | 2
CC1(C)O[C@@H]2[C@H](O1)[C@@H](COS(=O)(=O)O)O[C@H]2n1cnc2c(N)ncnc21 | 105 | . | . | . | 4
O=C(NN=Cc1c(O)ccc2ccccc12)c1ccncc1 | . | 8 | -6 | . | .
Cc1cccc(-c2cc(N)n(-c3ccccc3)n2)c1 | . | -6 | 31* | 14 | .
C(=NN1CCCCCC1)c1ccc2c(c1)OCO2 | . | -1 | 1 | . | .
O=C(/C=C/c1cccs1)c1ccc(NC(=O)c2cccc(Br)c2)cc1 | 127 | -5 | 27* | 30 | -8
CCN(CC)Cc1c(C(=O)N/N=C/c2ccc(OCc3ccccc3C)cc2)nnn1-c1nonc1N | 122 | -8 | 33* | 24 | -17
COc1ccc(/C=C2/SC(=S)N(CCCC(=O)Nc3cccc(O)c3)C2=O)cc1 | 115 | -17 | 12* | 13 | -11
O=C(Nc1ccccc1)OCCCCCOC(=O)Nc1ccccc1 | 99 | -3 | 46* | 20 | 6
CCOc1ccccc1N1CCN(C(=O)c2ccc3c(c2)OCO3)CC1 | 93 | -5 | 10* | 8 | 0
O=C(/C=C/c1ccc(N2CCCCC2)c([N+](=O)[O-])c1)c1ccc(O)cc1 | 101 | -8 | 11* | -4 | -18
CCC(OC(=O)C1=Cc2ccccc2OC1)C(=O)NCc1ccco1 (stereo not given) | 89 | 1 | -1 | 33* | -4
CCn1cc(/C=N\NC(=O)c2ccc3c(c2)c(C)c(C)n3Cc2ccccc2)c(C)n1 | 103 | 11 | 19* | 6 | 7
CCCC(Oc1ccc(Br)cc1)c1nc2c3cc(OC)c(OC)cc3nc(=S)n2[nH]1 (stereo not given) | 83 | -23 | 16* | 1 | 34
CCOc1cc2[nH]c(=S)n(Cc3ccc(C(=O)NCCCN4CCOCC4)cc3)c(=O)c2cc1OCC | 99 | 9 | -1 | -11 | 16
COC(=O)CSc1nc(NCc2ccccc2)nc(N(C)C)n1 | 103 | -9 | -2 | 6 | -5
Cc1ccccc1OCc1ccc(C(=O)N2CCOCC2)o1 | 94 | 4 | 0 | 4 | -2
CC1=C(C(=O)Nc2ccccc2)C(c2ccc(O)cc2)N2C(=O)CSC2=N1 (stereo not given) | 107 | -9 | 12* | 15 | -3

Assay outcomes: PubChem BioAssay, several laboratories
